Compound activity as filed in PubChem.
AmpC no deterg = inhibitors of E. coli AmpC beta-lactamase without detergent | P00811 | AmpC nitrocefin hydrolysis, absorbance 480 nm, 0.0001% Triton | Potency, µM (series often up to 57.1 µM), hits mostly inhibitors | hit rate 0.52% among 330,000 | AID 485341; further: nearly all actives have a fitted effect of over 20% in size
Target sequence (P00811 whole entry, looked up): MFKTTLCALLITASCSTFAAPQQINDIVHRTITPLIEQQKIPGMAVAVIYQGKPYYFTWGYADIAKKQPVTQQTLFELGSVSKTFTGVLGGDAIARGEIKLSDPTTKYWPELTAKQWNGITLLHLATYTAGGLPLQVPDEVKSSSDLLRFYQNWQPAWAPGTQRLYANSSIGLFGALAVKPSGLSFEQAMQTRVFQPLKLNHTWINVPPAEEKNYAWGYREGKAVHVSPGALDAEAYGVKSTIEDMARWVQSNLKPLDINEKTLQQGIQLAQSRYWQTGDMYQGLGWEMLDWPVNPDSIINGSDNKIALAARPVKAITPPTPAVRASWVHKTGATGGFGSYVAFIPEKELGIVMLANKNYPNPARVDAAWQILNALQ
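20 mM phosphate pH 7.0 + 0.01% (detergent screen) or 0.0001% Triton X-100; 5.3 nM AmpC reagent; cpd preinc 15 min RT; nitrocefin (800 uM stock) to start; A480 q20 s × 4 min; Activity was normalised to no-enzyme and no-compound control wells.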
Lassa entry inh = inhibitors of Lassa virus binding or cell entry; Lassa virus pseudotype entry inhibition, cell reporter; Potency, µM (series often up to 37.9 µM), usual class: inhibitors; hit rate 1.2% among 300,000; calls by dose curve; tested in HEK293 cells; further: nearly all actives have a fitted effect of over 50% in size
AmpC inh detg = blocks E. coli AmpC beta-lactamase in detergent assay | P00811 | AmpC hydrolysis of nitrocefin, absorbance 480 nm, 0.01% Triton | Potency, µM (highest dose often 114 µM), usual class: inhibitors | hit rate 0.041% among 370,000 | AID 485294; further: nearly all actives have a fitted effect of over 25% in size
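AmpC (5.3 nM in the dispensed reagent) in 20 mM phosphate pH 7.0 with 0.01% (detergent screen) or 0.0001% Triton X-100 was preincubated with compounds for 15 min at room temperature. Nitrocefin was then added from an 800 uM solution, and hydrolysis was followed at 480 nm.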
MARV entry inh = inhibitors of Marburg virus binding or cell entry | Marburg virus pseudotyped entry inhibition, cell reporter | Potency, µM (titrated, usually from 37.8 µM), actives largely listed as inhibitors | hit rate 1.8% among 300,000; calls by dose curve; tested in HEK293 cells
AMA1 RON2 block = disrupts binding of P. falciparum AMA1 to RON2. AlphaScreen AMA1-biotinylated RON2 peptide binding. Potency, µM (doses to about 58.2 µM), usual class: inhibitors. hit rate 0.2% among 360,000. AID 720542; further: nearly all actives have a fitted effect of over 45% in size
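AMA1 (3D7) with his tag at 25 nM final met compounds first, then biotinylated RON2 peptide at 25 nM; detection used donor plus acceptor beads, 10 µg/mL apiece, read by AlphaScreen after 30 min at room temperature.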
Of the large screens only hits and unclear results are named; the others gave an inactive call. In the library only some 2.3% were active in any assay of this set; here they are far more common. Unless noted, the call rests on the fitted dose curve; in most records, active means well fitted curve in the direction sought with a large enough effect; inconclusive means small, poorly fitted or top-dose-only effect, or another doubt; inactive means no such curve, though single readings can be large; an effect the other way counts as inactive or inconclusive.

O=C(c1cccc(S(=O)(=O)N2CCCCC2)c1)N1CCN(c2ccccc2)CC1	none
CCOC(=O)C1CCCN(Cc2nc(N)nc(Nc3ccc(OC)cc3)n2)C1 (configuration not stated)	none
O=C(NCC(=O)N1CCN(C(c2ccccc2)c2ccccc2)CC1)c1ccccc1Br	none (no result: AmpC no deterg, Lassa entry inh, AmpC inh detg, MARV entry inh)
C/C(=C\c1ccc(N(C)C)cc1)[N+](=O)[O-]	Lassa entry inh inconclusive, MARV entry inh 5.17µM
Cc1cc(N/N=C/c2cccc(Cl)c2)nc(NCc2ccccc2)n1	Lassa entry inh inconclusive, AmpC inh detg inconclusive, MARV entry inh 18.4µM
COc1cc(C(=O)OCCCN2CCCN(CCCOC(=O)c3cc(OC)c(OC)c(OC)c3)CC2)cc(OC)c1OC	Lassa entry inh inconclusive, MARV entry inh 5.2µM (no result: AmpC no deterg, AmpC inh detg)
CCCC(=O)NC(c1ccc(C)cc1)c1ccc2cccnc2c1O (configuration not stated)	Lassa entry inh inconclusive, MARV entry inh 2.82µM
O=C(/C=C/c1ccccc1Br)c1ccc2c(c1)OCO2	Lassa entry inh inconclusive
CCCn1cnc2c(SCc3ccccc3Cl)nc(N)nc21	Lassa entry inh 11µM, MARV entry inh 7.1µM (no result: AmpC no deterg, AmpC inh detg)
O=C(CSc1n[nH]c(-c2ccccn2)n1)Nc1ccc(Cl)cc1	Lassa entry inh inconclusive, MARV entry inh inconclusive
COc1ccc(C2/C=C\CN(Cc3ccc(N(C)C)cc3)CC(=O)N2Cc2ccc(F)cc2)cc1 (configuration not stated)	AMA1 RON2 block 16µM (no result: Lassa entry inh, MARV entry inh)
O=C(Nc1cc2ccccc2oc1=O)c1ccccc1	Lassa entry inh 2.5µM, MARV entry inh 1.3µM
Cc1cc(S(=O)(=O)N2CCCCC2CCNC(=O)C(=O)NC2CC2)ccc1F (configuration not stated)	Lassa entry inh inconclusive, MARV entry inh inconclusive
CC(=O)N/N=C\c1cccc(OC/C=C/c2ccccc2)c1	none (no result: Lassa entry inh, MARV entry inh)
COc1ccc(/C=N/NC(=O)c2cccc(OC(F)(F)C(F)F)c2)c(OC)c1OC	Lassa entry inh 10µM
CCNc1ccc(Br)cc(C(=O)/C=C/c2ccccc2Cl)c1=O	Lassa entry inh inconclusive, MARV entry inh 16.4µM (no result: AmpC no deterg, AmpC inh detg)
CCC1CN(C(=O)N2CCC(C(=O)NCCc3ccccc3Cl)CC2)c2cc(C)ccc2O1 (configuration not stated)	Lassa entry inh inconclusive (no result: AmpC no deterg, MARV entry inh, AMA1 RON2 block)
N[C@@H](Cc1cc(I)c(Oc2cc(I)c(O)c(I)c2)c(I)c1)C(=O)O	Lassa entry inh inconclusive, MARV entry inh inconclusive (no result: AmpC no deterg, AmpC inh detg)
Cc1nc(-n2nc(C)c(CCC(C)C)c2C)sc1C(=O)Nc1ccc(Br)cc1	none (no result: AmpC no deterg, AMA1 RON2 block)
CCOC(=O)c1c(-c2ccc(OC)cc2)oc2ccc(OC(=O)N(C)C)cc12	Lassa entry inh inconclusive, MARV entry inh 18.3µM
CC(C)[C@@H]1Cc2c(C#N)c(N)sc(=S)c2CO1	none (no result: AmpC no deterg, Lassa entry inh, AmpC inh detg, AMA1 RON2 block)
COc1ccc(/C=C/C(O)=C2/C(=O)N(C)C3(C)CC2c2ccccc2O3)cc1 (configuration not stated)	Lassa entry inh inconclusive, MARV entry inh 8.2µM
CN(C)c1ccc(/C=C/[N+](=O)[O-])cc1	none
O=C(Cn1cc2c(n1)CCCCC2)NCCCN1CCOCC1	AmpC no deterg 45µM, AmpC inh detg inconclusive (no result: Lassa entry inh, MARV entry inh)
Cc1ccc(NC(=O)c2ccc(=O)[nH]n2)cc1S(=O)(=O)Nc1ccccc1Cl	none (no result: Lassa entry inh, MARV entry inh)
COC[C@@H](O)[C@H]1OCc2ccccc2[C@@H]1C=Cc1ccccc1	none (no result: AmpC no deterg, Lassa entry inh, AmpC inh detg, AMA1 RON2 block)
O=C(N/N=C/c1ccccc1Cl)c1[nH]c2ccc(Br)cc2c1-c1ccccc1	Lassa entry inh inconclusive, MARV entry inh 2.5µM
COC(=O)C1=C(C)N(Cc2ccccc2)C(=NCC2CC2)NC1c1ccccc1 (configuration not stated)	none (no result: AmpC no deterg, Lassa entry inh, AmpC inh detg, AMA1 RON2 block)
C/C(=N\NC(=S)NCCc1ccccc1)c1ccc(Cl)cc1	Lassa entry inh inconclusive, AmpC inh detg inconclusive
COc1ccc(Nc2ncnc3scc(-c4ccc(F)cc4)c23)cc1	none (no result: AmpC no deterg, MARV entry inh, AMA1 RON2 block)
Cc1ccc(S(=O)(=O)/C(=C/Cl)NC(=O)c2ccccc2)cc1	Lassa entry inh 7.31µM, AmpC inh detg inconclusive, MARV entry inh 7.08µM
CCCCC(=O)NC(c1ccc(N(CC)CC)cc1)c1ccc2cccnc2c1O (configuration not stated)	Lassa entry inh inconclusive, MARV entry inh inconclusive
CCN(/C(N)=N/c1nc(C)cc(C)n1)c1ccccc1	AmpC inh detg inconclusive
O=C(Cn1c(=O)c2cccn2c2ccc(F)cc21)Nc1cccc(F)c1	none (no result: AmpC no deterg, MARV entry inh, AMA1 RON2 block)
Fc1cccc(Cl)c1Cn1c(-c2cccs2)nc2ccccc21	none (no result: AmpC no deterg, AMA1 RON2 block)
O=C(/C=C/c1ccc(Cl)cc1)Nc1cc(S(=O)(=O)N2CCOCC2)ccc1N1CCOCC1	Lassa entry inh 4.5µM, MARV entry inh inconclusive (no result: AmpC inh detg)
Cc1ccc2nc(-c3ccc(NS(C)(=O)=O)cc3)cc(-c3ccccc3)c2c1	AmpC inh detg inconclusive
Fc1ccc(CNC(=S)Nc2cccc(C(F)(F)F)c2)cc1	Lassa entry inh inconclusive, MARV entry inh inconclusive
COc1cc(Nc2c3ccccc3nc3ccccc23)cc(OC)c1OC	Lassa entry inh inconclusive, MARV entry inh 2.8µM
COc1cccc([C@H]2Oc3ccc(OC)cc3C(=NOCC[C@@H]3C=C[C@H](OC(C)=O)[C@@H](COC(C)=O)O3)[C@H]2O)c1	Lassa entry inh inconclusive (no result: AmpC no deterg, AmpC inh detg, AMA1 RON2 block)
O=C(NC(Nc1nc2ccc([N+](=O)[O-])cc2s1)(C(F)(F)F)C(F)(F)F)c1cccnc1	Lassa entry inh inconclusive, MARV entry inh inconclusive
COc1cc(/C=N/N2C(=O)C3C4c5ccccc5C(c5ccccc54)C3C2=O)ccc1O (configuration not stated)	Lassa entry inh 13µM, MARV entry inh inconclusive
COc1ccc(Nc2cc(Nc3ccc(OC)cc3)ncn2)cc1	none
O=C(Nc1ccc(N2CCOCC2)cc1)c1cnccn1	Lassa entry inh 2.2µM, MARV entry inh inconclusive
CCOC(=O)C1=C(c2ccccc2)N=c2s/c(=C\c3ccco3)c(=O)n2C1c1cccs1 (configuration not stated)	AmpC no deterg 12.6µM, Lassa entry inh inconclusive, MARV entry inh inconclusive, AMA1 RON2 block inconclusive
COc1ccc(C(=O)O/N=C(\N)c2ccccc2)c(OC)c1	Lassa entry inh inconclusive, MARV entry inh 1.5µM
O=C(NCc1cccs1)c1ccc(N2CCCCC2)nc1	none (no result: AmpC no deterg)
COc1cc(NC(=O)c2noc3c2CC(C(C)(C)C)CC3)cc(OC)c1OC (configuration not stated)	none (no result: AmpC no deterg, AMA1 RON2 block)
COc1ccc(CN(C2CCCC2)S(=O)(=O)c2ccccc2Br)cc1	MARV entry inh 13µM (no result: AmpC no deterg, Lassa entry inh, AmpC inh detg, AMA1 RON2 block)
CCCN1/C(=C2/SC(=S)N(CC)C2=O)C=Cc2ccccc21	AmpC inh detg inconclusive, AMA1 RON2 block 3.16µM
CCN1C(=O)/C(=C2/C=Cc3ccccc3N2CC)SC1=S	AMA1 RON2 block 10µM (no result: Lassa entry inh)
Oc1c(C(Nc2nccs2)c2ccc(C(F)(F)F)cc2)ccc2cccnc12 (configuration not stated)	Lassa entry inh inconclusive, MARV entry inh 4.47µM
O=C1[C@H]2[C@@H]3[C@@H](O)[C@H](O)CC(=NOCc4ccccc4)[C@@H]3CC[C@H]2C(=O)N1Cc1ccc2c(c1)OCO2	Lassa entry inh inconclusive (no result: AmpC no deterg, AmpC inh detg, AMA1 RON2 block)
CCOc1ccc(NC(=O)c2cc(S(=O)(=O)N3CCc4ccccc43)ccc2F)cc1	Lassa entry inh inconclusive (no result: AmpC no deterg, MARV entry inh, AMA1 RON2 block)
